# Source: PubChem BioAssay
# A selection: hits, their analogues and other compounds. The true share with any hit is near 7.4%.
# ELG1 genotoxic – induces genotoxicity in HEK293T cells with luciferase-tagged ELG1 | 330,000 compounds, 1.3% hits | HEK293T ELG1-luciferase reporter, luminescence, 16 h | Potency, µM (titrated, usually from 46 µM), usual class: activators | AID 504466; further: nearly all actives have a fitted effect of over 60% in size
#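 Screening used a luciferase reporter fused to human ELG1 in HEK293T cells. Luminescence was read on a CCD plate imager after 16 hr exposure and 30 min ONE-Glo incubation.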
# NPC1 promoter act – activators of NPC1 promoter | Huh7 NPC1 promoter luciferase reporter, 24 h | Potency, µM (doses to about 9.22 µM), actives largely listed as activators | 320,000 compounds, 2.4% hits | AID 485313; further: nearly all actives have a fitted effect of over 60% in size
#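 Stable NPC1-promoter luciferase Huh7 line; cpd (DMSO) 24 h, 37 °C, 5% CO2; Amplite luciferase reagent 10 min RT; luminescence readout. qHTS format.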
# SMN2 splice enh – SMN2 splice variant enhancement; HEK293 SMN2-luciferase splicing reporter, luminescence, 30-36 h; Potency, µM (doses to about 46.1 µM), most hits filed as activators; 210,000 compounds, 2.8% hits; further: nearly all actives have a fitted effect of over 55% in size
#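 qHTS luciferase splicing reporter: luminescence rises when SMN2 exon 7 is included in transfected HEK293 cells. Compound exposure lasted 30-36 h at 37C, with 4.5 mM final sodium butyrate as control, followed by a ONE-Glo read.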
# FLuc counter – counter-screen for miR-21 project: firefly luciferase inhibitors or activators. AID 588342. purified FLuc, Km substrates, luminescence inhibition. Potency, µM (top dose mostly 57.5 µM), hits mostly inhibitors. 360,000 compounds, 6.9% hits; further: nearly all actives have a fitted effect of over 55% in size
# Target sequence (P08659 whole entry, looked up): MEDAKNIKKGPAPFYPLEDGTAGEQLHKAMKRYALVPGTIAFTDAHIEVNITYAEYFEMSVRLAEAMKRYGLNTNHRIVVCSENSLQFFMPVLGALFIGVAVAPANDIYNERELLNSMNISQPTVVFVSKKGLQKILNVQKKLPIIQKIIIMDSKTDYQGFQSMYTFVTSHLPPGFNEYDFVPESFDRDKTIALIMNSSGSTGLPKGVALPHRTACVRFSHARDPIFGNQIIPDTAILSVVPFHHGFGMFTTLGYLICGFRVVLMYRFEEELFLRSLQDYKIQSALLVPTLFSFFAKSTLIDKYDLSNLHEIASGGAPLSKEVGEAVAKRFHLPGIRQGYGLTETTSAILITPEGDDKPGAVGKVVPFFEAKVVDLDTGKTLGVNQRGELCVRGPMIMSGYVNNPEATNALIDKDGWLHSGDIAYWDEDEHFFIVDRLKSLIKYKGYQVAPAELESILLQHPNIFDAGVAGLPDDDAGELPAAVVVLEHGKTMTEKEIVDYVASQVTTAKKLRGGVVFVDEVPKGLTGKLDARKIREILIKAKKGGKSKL
#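 Biochemical qHTS of compounds, final roughly 60 µM downward over six points, against 10 nM purified firefly luciferase using Km concentrations of substrates (10 uM D-luciferin, 10 uM ATP) in Tris acetate pH 7.5 buffer; luminescence output.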
# Rab9 promoter act – activates the Rab9 promoter; Huh7 Rab9 promoter-luciferase reporter, luminescence, 24 h; Potency, µM (doses to about 9.22 µM), usual class: activators; 320,000 compounds, 2.8% hits; AID 485297; further: nearly all actives have a fitted effect of over 60% in size
#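 Cells were plated at 1500 per well in reduced-serum medium with 10% FBS and left 2 h. Compound in DMSO was then added for 24 h at 37 °C. Reporter signal was read by luminescence after 10 min with luciferase detection reagent.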
# A number is an active result; 0 = inactive; ? = inconclusive; - = not tested or not shown; [ ] = remark or other dose. The call rests on the fitted dose curve; in most records, active means well fitted curve in the direction sought with a large enough effect; inconclusive means small, poorly fitted or top-dose-only effect, or another doubt; inactive means no such curve, though single readings can be large; an effect the other way counts as inactive or inconclusive.
SMILES,ELG1 genotoxic,NPC1 promoter act,SMN2 splice enh,FLuc counter,Rab9 promoter act
COc1ccc(S(=O)(=O)N2CCCCC2)cc1NC(=O)CSc1ncccn1,0,0,-,?,0
CC(OC(=O)Cc1c[nH]c2ccccc12)C(=O)NC1CCCCC1C (configuration not stated),0,0,-,0,0
Cc1ccc(C(=O)NN2C(=O)/C(=C/c3cn(C)c4ccccc34)SC2=S)cc1,0,0,0,?,0
Fc1cccc(F)c1CSc1nc2ccccc2[nH]1,?,1.41µM,10µM,?,1µM
C=CCOC[C@@H]1CN2[C@H](c3ccc(Br)cc3)[C@@H](C)CC[C@H]2C(=O)O1,-,-,0,-,-
CCc1cc2c(=O)[nH]c(N3CCCC3)nc2s1,0,0,?,?,?
Oc1[nH]c2ccccc2c1N=Nc1nncc2ccccc12,0,?,-,7.6µM,3.5µM
COCC(C)n1c(C)cc(C(=O)CSc2nc3ccccc3c(=O)[nH]2)c1C (configuration not stated),0,0,0,?,0
O=C1COc2ccc(-c3csc(NCC4CCCO4)n3)cc2N1 (configuration not stated),0,0,0,17µM,0
COCC(=O)N1CCC(Oc2ccc(C(=O)N(C)C3CCCCC3)cc2)CC1,0,0,-,0,0
CN1C(=O)C2(SCC(=O)N2c2ccc(Cl)cc2)c2ccccc21 (configuration not stated),-,-,-,0,-
Cc1ccc2nc(NC(=O)CCCc3nc4ccccc4s3)sc2c1,?,0,0,16.9µM,0
O=C(Cn1nnc(-c2ccccc2)n1)Nc1cccc(S(=O)(=O)N2CCOCC2)c1,0,0,-,0,0
O=C(CCCOc1ccccc1)NNC(=O)c1ccncc1,0,-,-,-,-
COc1ccc2cc(-c3nc(-c4ccc(N(C)C)cc4)no3)c(=O)oc2c1,-,-,-,0,-
COc1ccc(Cl)cc1Nc1nc(-c2cccnc2)cs1,0,0,-,?,0
Cc1ccc(S(=O)(=O)N(C)c2ccccc2C(=O)Nc2ccc3c(c2)OCCO3)cc1,0,0,-,0,0
CC1CCCCN1C(=O)c1cc(-c2ccc(Br)cc2)on1 (configuration not stated),-,-,0,?,-
CCNC(=O)C1CCCN1C(=O)C(CCCN=C(N)N)NC(=O)C(CC(C)C)NC(=O)C(Cc1cn(Cc2ccccc2)cn1)NC(=O)C(Cc1ccc(O)cc1)NC(=O)C(CO)NC(=O)C(Cc1c[nH]c2ccccc12)NC(=O)C(Cc1cnc[nH]1)NC(=O)C1CCC(=O)N1 (configuration not stated),0,0,-,0,0
Cc1ccc(-c2nc3s/c(=C\c4ccco4)c(=O)n3n2)cc1,0,0,0,0.757µM,0
O=C(NC(=S)Nc1ccccc1)c1ccc(-c2ccccc2)cc1,0,?,0[1.84 µM],0,?
C=CCOC(=O)Cn1cnc2c(sc3nc(C)cc(C)c32)c1=O,?,?,-,11µM,?
Cc1ccc(NC(=O)c2ccc(C)cc2)cc1,?,0.447µM,-,0.849µM,0.251µM
COc1ccc(OC)c(C(=O)COC(=O)c2cccnc2Cl)c1,0,0,0,?,0
O=C(NC(=S)Nc1ccc(N2CCOCC2)cc1)c1ccc2c(c1)OCCO2,0,0,0,?,0
SMILES,ELG1 genotoxic,NPC1 promoter act,SMN2 splice enh,FLuc counter,Rab9 promoter act
O=C(O)Cn1ncc2ccccc2c1=O,0,0,-,0,0
COc1ccccc1/C=N\N=C(\N)c1ccccn1,?,?,16µM,6.7µM,2.2µM
Cc1ccc2nc(-c3cccc(S(=O)(=O)N4CC(C)OC(C)C4)c3)cn2c1 (configuration not stated),?,0,-,13µM,0
O=C(NCc1ccc(F)cc1)c1nc(-c2cccs2)no1,0,0,0,0,0
COc1cccc(Nc2nc(-c3sc(NC(=O)c4ccco4)nc3C)cs2)c1,0,0,0,24µM,0
O=C(NNc1c2ccccc2nc2ccccc12)c1ccc(O)cc1,0,0,0,17µM,0
C/C(CC(=O)NC(C)(C)C)=N\NC(N)=S,0,0,-,0,0
NC1=NC(=O)/C(=C\c2ccco2)S1,0,0,-,17µM,0
Fc1cccc(CSc2nc3ccncc3[nH]2)c1,0,0,11.2µM,?,?
N#CCCN1CCN(C(=S)c2ccc(-c3ccc(Cl)cc3)o2)CC1,?,0,0,21µM,0
CSc1ncc(C(=O)NCc2cccc(Br)c2)c(-c2ccccc2)n1,-,-,-,0,-
Cc1ccc(N2CC(C(=O)Nc3cccc(C(=O)NC4CC4)c3)CC2=O)cc1 (configuration not stated),0,0,-,0,0
Cc1cc(CN(C)C(=O)c2cc(COc3ccc(C)c(C)c3)on2)on1,16µM,2.5µM,-,12µM,1.4µM
COc1ccccc1C(=O)COC(=O)CN1C(=O)NC2(CCCC2)C1=O,0,0,-,0,0
Nc1ccc(Nc2nc(-c3ccncc3)cs2)cc1,?,?,0,4.8µM,?
Cc1nnc2c3ccccc3c(-c3ccc(O)cc3)nn12,?,0,0,0,0
COc1ccc2oc(C(=O)Nc3cccc(S(=O)(=O)N4CCOCC4)c3)c(C)c2c1,0,0,-,6.01µM,0
COc1ccccc1NC(=O)C(=O)NCCC1CCCCN1S(=O)(=O)c1ccccc1 (configuration not stated),0,0,-,0,0
COc1ccc(NC(=O)c2cc3ccccc3o2)cn1,?,2.8µM,-,13µM,2.5µM
c1ccc(C(Cc2nc(-c3ccccn3)no2)c2ccccc2)cc1,0,?,0,?,?
Cc1ccc(/C(N)=N/OC(=O)CSc2ccccc2)cc1,?,2.5µM,11µM,1.7µM,3.5µM
O=C(/C=C/c1c(F)cccc1Cl)Nc1ncccn1,?,2.8µM,14µM,15µM,2.5µM
Cc1ccc(Nc2nc(CSc3n[nH]c(N)n3)cs2)cc1,?,1.12µM,-,1.35µM,2.24µM
COc1cc(Cl)c(C)cc1NC(=O)c1cnn(-c2ccc(C)cc2)c1-n1cccc1,-,-,-,0,-
COc1ccc(C(=O)NCC(c2cccs2)S(=O)(=O)c2cccs2)cc1 (configuration not stated),-,-,-,0,-
SMILES,ELG1 genotoxic,NPC1 promoter act,SMN2 splice enh,FLuc counter,Rab9 promoter act
Cc1cc(C(=O)Nc2ccccc2C(=O)O)c(C)o1,0,0,-,24µM,0
C(=N\Nc1nc2ccccc2[nH]1)/c1cccc2cccnc12,?,0,-,0.43µM,0
OCC(CO)(CO)N=Cc1c(O)ccc2ccccc12,0,0,0,0,0
CCOC(=O)CCCn1ncn2c(cc3occc32)c1=O,21µM,0,0,?,0
Cc1ccc(C(=O)Nc2cnc3ccccn3c2=O)cc1,4.6µM,2.2µM,11µM,17µM,1.6µM
Cc1ccc(CSc2nc3ccncc3n2Cc2nc(-c3ccc(Cl)cc3)oc2C)cc1,-,-,0,?,-
CN=c1scc(C)n1/N=C/c1ccc(O)cc1,3.2µM,3.2µM,?,3µM,2.2µM
CCOc1ccccc1CSc1nc2ccccc2[nH]1,0,0,0,?,0
COc1ccc(NC(=O)CN(c2ccc(C)cc2)S(=O)(=O)c2cccs2)cc1,-,-,0,0,-
CN(C)/C=N/c1ncn(-c2ncc(C(F)(F)F)cc2Cl)n1,?,3.2µM,11µM,?,2.2µM
COc1ccc(/C=C2\CCC(C3CCCC3)C2=O)cc1Cn1nc(C)cc1C (configuration not stated),0,0,0,?,0
CCN(CC)CCN(C(=O)c1ccc2ncsc2c1)c1nc2cc3c(cc2s1)OCO3,2.91µM,0.708µM,-,9.53µM,?
